“And” between values parts separate entries of the source, which are not always exact repeats. Equal values may be shown once. The panel holds about 83,000 compounds, 20% with a hit somewhere; the sample as a whole holds those more often.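 Assay: single dose, 48 h. Readout: percent growth (0 = no net growth; negative = cell death). Active: <10.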 A number with no mark means an inactive call. The source made the active and inactive calls.

In the experiment the test system is MDA-MB-468 breast. Put plainly: NCI-60 one-dose screen, 48 h (100 = growth as untreated, 0 = no growth, -100 = all killed). The conditions noted are these: 10 µM unless noted.
`COC(=O)c1nc(-c2ccccc2)oc1S(=O)(=O)N1CCC(C(N)=O)CC1`: the growth is -14.6% (active). In the case of `Cc1ccc(C(=O)NN2C(=O)/C(=C/C=C/c3ccco3)SC2=S)cc1`, the growth was 71%. In the case of `O=C(C(=O)N1CCOCC1)c1cn(CCCn2cc(C(=O)C(=O)N3CCOCC3)c3ccccc32)c2ccccc12`, the growth is 109%. For the molecule `CCCCCCCCN(CCCCCCCC)C(=N)c1ccnc2ccccc12`, the growth is -75.5% (active). Take `N#CC1=C(N)Oc2c(sc3c(F)cccc23)C1c1ccc(F)cc1` (stereo not given): the growth is 26.5%.

Regarding `CN(C)c1ncnc2c1ccn2C1OC(CO)C(O)C1O` (stereo not given), the growth is -64.3% (active). Consider `COc1cc(C2CC(c3ccc4c(c3)OCO4)=NN2c2ccccc2)cc(OC)c1OC` (stereo not given), for which the growth was 75.7%. As to `Cc1ccc2c(n1)C(=O)C(Cl)=C(Nc1ccccc1C(C)C)C2=O`, the growth was 34.9%. For `O=[N+]([O-])c1ccc(SSc2ccc([N+](=O)[O-])cc2Cl)c(Cl)c1`, the growth was 74.6%. For `CC(C)Cc1ccc(C(C)C(=O)NCc2c[nH]c3ccc(Cl)cc23)cc1` (stereo not given), the growth is 80.7%. As for `CCOC(=O)c1ccc(NC(=O)N2CC(C)OC(C)C2)cc1` (stereo not given), the figure is 91.7%; as for `COc1ccc(NC(=O)c2ccoc2COc2ccccc2)cc1`, 116%. As for `C/C(=N\NC(=O)CSc1nc2ccccc2c(=O)n1CCc1ccc(S(N)(=O)=O)cc1)c1ccc(Br)cc1`, the figure is 84.1%; as for `CCOC(=O)CSc1nc2ccccc2c(=O)n1Cc1ccc(S(N)(=O)=O)cc1`, 105%; as for `Brc1cc(-c2cc(-c3ccc4c(c3)OCCO4)[nH]n2)cs1`, 12%. On to `CCCC(C)c1cc(Cc2cc(Cl)cc(Cl)c2O)c(O)c(Cc2cc(Cl)cc(Cl)c2O)c1` (stereo not given), for which the growth was -1.2% (active). Consider `COc1cc2cc(Oc3ccc(NC(=O)Nc4ccc(Cl)c(Cl)c4)cc3)c(C)nc2cc1OCCN1CCOCC1`, for which the growth is 33.9%. As for `COc1cc2c(cc1OC)C(Sc1ccc(Cl)cc1)c1c(nc(N)c(C#N)c1N)O2` (stereo not given), the figure is -23.6% (active); as for `N#Cc1cnc2ccc(-c3cnc(N)nc3)cc2c1N1CCc2cc(F)c(Cl)cc21`, -38.1% (active); as for `COc1c(Cl)ccc2c(-c3nc4cc(Cl)c(F)cc4s3)cc(=O)oc12`, 80%. Take `Cn1nc(C(F)(F)F)cc1-c1c[nH]c(OCc2ccc(Cl)cc2)c(-c2ccc(Cl)c(C(F)(F)F)c2)c1=O`: the growth was -17.1% (active). On to `CSc1nnc(-c2cnn3c2NC(c2ccccc2)C3)n1-c1ccc(C(F)(F)F)cc1` (stereo not given), for which the growth was 71.1%.

Consider `CC12CCC3c4ccccc4CCC3(CO1)C2` (stereo not given), for which the growth was 88.7%. For the molecule `O=[P@@]1(c2ccccc2)O[C@H](COCc2ccccc2)[C@@H](OCc2ccccc2)[C@H](OCc2ccccc2)[C@H]1NCc1ccccc1`, the growth was 14%. Take `CCNC(=S)n1nc(SC)c(C(=O)OCC)c1N`: the growth is 114%. As for `CC(C)CCCC(=O)O`, the figure is 90.8%; as for `COCCn1c(-c2csc(-c3cn(C)c4ccc(OC)cc34)n2)cc2cccnc21`, 37.9%.

As for `NC(N)=Nc1ccc(Oc2cccc(NC(N)=Nc3ccc(I)cc3F)c2)cn1`, the growth was -8.03% (active). With `COc1cc(C2C=C(c3cccc(NC(C)=O)c3)Nc3ncnn32)cc(OC)c1OC` (stereo not given), the growth is 13.4%.

As for `COC(=O)[C@]12CC[C@@H](C)[C@H](C)[C@@H]1C1=CC(=O)[C@@H]3[C@@]4(C)C[C@@H](O)[C@H](O)[C@@]5(C)COC(=C45)C[C@@]3(C)[C@]1(C)CC2`, the growth is 44.2%. With `C[C@H](C(=O)N[C@@H](Cc1ccc(-c2ccccc2)cc1)C(=O)NC1CC(C)(C)NC(C)(C)C1)c1ccc(-c2ccccc2)c(F)c1`, the growth is -65.9% (active).

For the molecule `COc1ncc(-c2ccc3ncnc(Nc4cccc(Cl)c4)c3c2)cc1NS(C)(=O)=O`, the growth was -43.3% (active).

`O=Nc1c(O)ccc2ccccc12`: the growth was 78.9% and 81.4%. For `COc1cccc2c(=O)c3c(sc12)c(N1CCNCC1)nc1ccccc13`, the growth was 50.2%.

`Cc1cccc(NC(=O)[C@@H]2c3ccccc3C(=O)N(c3ccc(Cl)cc3)[C@H]2c2ccc(Cl)cc2)n1`: the growth was 17.7%. `Cc1c(-c2ccc(O)cc2)n(Cc2ccc(OCCN3CCCCCC3)cc2)c2ccc(O)cc12`: the growth was 74%.

As for `Cc1ccc2c(n1)C(=O)c1[nH]c3ccccc3c1C2=O`, the growth is -15.8% (active).

Turning to `CN(C)c1ccc(-c2ccc3c(c2)c(-c2ccccc2)nc(=O)n3C)cn1`, the growth is 5.69% (active). For the molecule `COc1ccc(S(=O)(=O)N2CCCCCC2)cc1NC(=O)c1[nH]c(C)c2c1CCCCC2=O`, the growth is 4% (active).

For `CCCCCCCCCCCCCCCCCCOc1ccccc1CC(=O)OCC[N+](C)(C)C`, the growth is -38.9% (active).

The values above are taken from PubChem BioAssay (NCI).
